± gives the standard deviation of the averaged measurements. Of roughly 5,400 targets only a part is listed; those with the largest changes were picked by preference.
Target: T1, UniProt Q92796-3|Q5JUW8|Q92796
T1 sequence (whole entry): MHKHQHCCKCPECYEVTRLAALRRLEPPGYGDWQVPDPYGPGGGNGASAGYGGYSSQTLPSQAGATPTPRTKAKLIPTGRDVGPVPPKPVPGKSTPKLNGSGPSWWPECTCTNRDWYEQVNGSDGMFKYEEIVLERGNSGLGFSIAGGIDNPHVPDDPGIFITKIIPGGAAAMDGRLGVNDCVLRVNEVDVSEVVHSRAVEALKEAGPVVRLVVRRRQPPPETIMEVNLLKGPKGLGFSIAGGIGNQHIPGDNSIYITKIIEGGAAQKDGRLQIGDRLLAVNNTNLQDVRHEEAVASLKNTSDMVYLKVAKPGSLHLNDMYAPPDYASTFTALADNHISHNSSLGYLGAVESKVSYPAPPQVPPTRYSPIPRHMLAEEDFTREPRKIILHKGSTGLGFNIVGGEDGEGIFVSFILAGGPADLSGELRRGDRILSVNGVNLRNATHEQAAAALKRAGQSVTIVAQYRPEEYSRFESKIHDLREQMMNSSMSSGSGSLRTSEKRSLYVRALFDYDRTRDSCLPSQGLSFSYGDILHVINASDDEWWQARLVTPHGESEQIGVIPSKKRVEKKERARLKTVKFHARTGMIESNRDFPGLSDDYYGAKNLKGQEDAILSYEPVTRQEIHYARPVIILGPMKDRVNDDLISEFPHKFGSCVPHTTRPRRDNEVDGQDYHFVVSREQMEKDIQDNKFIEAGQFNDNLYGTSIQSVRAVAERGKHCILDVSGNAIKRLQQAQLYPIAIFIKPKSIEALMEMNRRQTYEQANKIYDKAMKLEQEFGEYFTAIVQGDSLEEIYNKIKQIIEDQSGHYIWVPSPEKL
Test: NP40-soluble protein abundance relative to vehicle (solubility fold change) (ratio); higher = more soluble protein in presence of GTP
Outline: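 In three independent experiments, Jurkat crude lysate made by Dounce homogenisation was treated for 10 min at room temperature and then 3 min at 37 °C with eight concentrations ranging from 0.1 to 10 mM. It was then solubilised with 0.8% NP40 plus benzonase for 60 min at 4 °C and ultracentrifuged. The supernatant was TMT-labelled for LC-MS/MS, and each value is the fold change against the detergent-processed vehicle for the same replicate, using vsn-normalised intensities.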

Nc1nc2c(ncn2[C@@H]2O[C@H](COP(=O)(O)OP(=O)(O)OP(=O)(O)O)[C@@H](O)[C@H]2O)c(=O)[nH]1 [guanosine triphosphate]
NP40-soluble protein abundance (concentration: 0.1mM): 1.15 ± 0.034
NP40-soluble protein abundance (concentration: 0.5mM): 1.17 ± 0.023
NP40-soluble protein abundance (concentration: 1mM): 1.17 ± 0.037
NP40-soluble protein abundance (concentration: 2mM): 1.17 ± 0.038
NP40-soluble protein abundance (concentration: 4mM): 1.13 ± 0.03
NP40-soluble protein abundance (concentration: 6mM): 1.12 ± 0.07
NP40-soluble protein abundance (concentration: 8mM): 1.18 ± 0.018
NP40-soluble protein abundance (concentration: 10mM): 1.14 ± 0.037
